From PubChem BioAssay AID1159580 (chemical genetic matrix, 2015)
The campaign covered roughly 5,500 compounds. About 2,000 (36%) were called active. About 18% were inconclusive and are not listed. Rule as the data show it: active = normalized growth mostly below about 0.91 (no sharp cut-off); inconclusive = no clear call, values can overlap the other calls; inactive = mostly above about 0.92. This is one part of the list.

Test: chemical genetic growth profiling, strain panel (AID 1159580);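 also: tested at 20 µM; growth read once vehicle control cultures reached saturation at 30 °C; 1 = growth at the plate median or of vehicle wells; lower values mean less growth of the strain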
Conditions: growth OD

Measured: normalized growth

COC1=CC(=O)C[C@@H](C)[C@]12Oc1c(Cl)c(OC)cc(OC)c1C2=O
inactive: S. cerevisiae deletion strains, locus YJR075W, strain HOC1, active compounds read low 1.03 | S. cerevisiae deletion strains, locus YKL009W, strain mrt4, active compounds read low 1 | S. cerevisiae deletion strains, locus YKL068W, active compounds read low 0.986 | S. cerevisiae deletion strains, locus YKL085W, strain MDH1 (second series), active compounds read low 0.989 | S. cerevisiae deletion strains, locus YKL085W, strain MDH1, active compounds read low 0.989 | S. cerevisiae deletion strains, locus YKL160W, strain elf1, active compounds read low 1.02 | S. cerevisiae deletion strains, locus YKL190W, strain CNB1, active compounds read low 1 | S. cerevisiae deletion strains, locus YKR001C, strain vps1, active compounds read low 0.995 | S. cerevisiae deletion strains, locus YKR026C, strain gcn3, active compounds read low 0.979 | S. cerevisiae deletion strains, locus YKR091W, strain srl3, active compounds read low 0.989 | S. cerevisiae deletion strains, locus YLL001W, strain dnm1, active compounds read low 0.984 | S. cerevisiae deletion strains, locus YLL026W, active compounds read low 0.984 | S. cerevisiae deletion strains, locus YLL041C, strain sdh2, active compounds read low 0.996 | S. cerevisiae deletion strains, locus YLR027C, strain aat2, active compounds read low 0.993 | S. cerevisiae deletion strains, locus YLR039C, strain RIC1, active compounds read low 0.983 | S. cerevisiae deletion strains, locus YLR058C, strain SHM2, active compounds read low 0.996 | S. cerevisiae deletion strains, locus YLR102C, strain apc9, active compounds read low 1 | S. cerevisiae deletion strains, locus YLR113W, strain HOG1, active compounds read low 1 | S. cerevisiae deletion strains, locus YLR221C, strain rsa3, active compounds read low 0.956 | S. cerevisiae deletion strains, locus YLR258W, strain gsy2, active compounds read low 0.982 | S. cerevisiae deletion strains, locus YLR262C, strain YPT6 (second series), active compounds read low 0.967 | S. cerevisiae deletion strains, locus YLR262C, strain YPT6, active compounds read low 0.936 | S. cerevisiae deletion strains, locus YLR268W, strain sec22, active compounds read low 0.994 | S. cerevisiae deletion strains, locus YLR320W, strain mms22, active compounds read low 0.982 | S. cerevisiae deletion strains, locus YLR330W, strain CHS5, active compounds read low 0.994 | S. cerevisiae deletion strains, locus YLR342W, strain FKS1 (second series), active compounds read low 0.979 | S. cerevisiae deletion strains, locus YLR342W, strain FKS1, active compounds read low 0.972 | S. cerevisiae deletion strains, locus YLR357W, strain rsc2, active compounds read low 1.01 | S. cerevisiae deletion strains, locus YLR370C, strain arc18, active compounds read low 0.943 | S. cerevisiae deletion strains, locus YLR371W, strain rom2, active compounds read low 0.987 | S. cerevisiae deletion strains, locus YLR384C, strain iki3, active compounds read low 0.993 | S. cerevisiae deletion strains, locus YLR418C, strain cdc73, active compounds read low 0.987 | S. cerevisiae deletion strains, locus YML016C, strain PPZ1, active compounds read low 0.991 | S. cerevisiae deletion strains, locus YML032C, strain rad52, active compounds read low 0.986 | S. cerevisiae deletion strains, locus YML120C, strain ndi1, active compounds read low 0.951 | S. cerevisiae deletion strains, locus YML124C, strain tub3, active compounds read low 0.99 | S. cerevisiae deletion strains, locus YMR058W, strain fet3, active compounds read low 0.999 | S. cerevisiae deletion strains, locus YMR078C, strain ctf18, active compounds read low 0.987 | S. cerevisiae deletion strains, locus YMR125W, strain sto1, active compounds read low 0.988 | S. cerevisiae deletion strains, locus YMR129W, active compounds read low 0.983 | S. cerevisiae deletion strains, locus YMR205C, strain PFK2, active compounds read low 1.01 | S. cerevisiae deletion strains, locus YMR223W, strain ubp8, active compounds read low 0.988 | S. cerevisiae deletion strains, locus YMR231W, strain pep5, active compounds read low 0.991 | S. cerevisiae deletion strains, locus YMR263W, strain SAP30, active compounds read low 1.01 | S. cerevisiae deletion strains, locus YMR307W, strain GAS1, active compounds read low 0.847 | S. cerevisiae deletion strains, locus YNL067W, strain RPL9B, active compounds read low 1.04 | S. cerevisiae deletion strains, locus YNL071W, strain lat1, active compounds read low 0.992 | S. cerevisiae deletion strains, locus YNL128W, strain TEP1, active compounds read low 1 | S. cerevisiae deletion strains, locus YNL153C, strain GIM3, active compounds read low 1.04 | S. cerevisiae deletion strains, locus YNL183C, strain NPR1, active compounds read low 0.958 | S. cerevisiae deletion strains, locus YNL209W, strain ssb2, active compounds read low 0.984 | S. cerevisiae deletion strains, locus YNL233W, strain BNI4, active compounds read low 1.06 | S. cerevisiae deletion strains, locus YNL248C, strain rpa49, active compounds read low 1.05 | S. cerevisiae deletion strains, locus YNL250W, strain rad50, active compounds read low 1 | S. cerevisiae deletion strains, locus YNL271C, strain bni1, active compounds read low 0.99 | S. cerevisiae deletion strains, locus YNL298W, strain CLA4, active compounds read low 0.995 | S. cerevisiae deletion strains, locus YNL307C, strain MCK1, active compounds read low 1 | S. cerevisiae deletion strains, locus YNL322C, strain KRE1 (second series), active compounds read low 0.991 | S. cerevisiae deletion strains, locus YNL322C, strain KRE1, active compounds read low 1 | S. cerevisiae deletion strains, locus YNR049C, strain mso1, active compounds read low 0.98 | S. cerevisiae deletion strains, locus YNR052C, strain pop2, active compounds read low 0.999 | S. cerevisiae deletion strains, locus YOL006C, strain TOP1, active compounds read low 1.11 | S. cerevisiae deletion strains, locus YOL012C, strain htz1 0.916 | S. cerevisiae deletion strains, locus YOL147C, strain pex11, active compounds read low 0.993 | S. cerevisiae deletion strains, locus YOR001W, strain rrp6, active compounds read low 0.967 | S. cerevisiae deletion strains, locus YOR061W, strain CKA2, active compounds read low 0.968 | S. cerevisiae deletion strains, locus YOR069W, strain VPS5, active compounds read low 0.993 | S. cerevisiae deletion strains, locus YOR070C, strain gyp1, active compounds read low 0.977 | S. cerevisiae deletion strains, locus YOR080W, strain dia2, active compounds read low 0.982 | S. cerevisiae deletion strains, locus YOR083W, strain WHI5, active compounds read low 1.02 | S. cerevisiae deletion strains, locus YOR106W, strain vam3, active compounds read low 1 | S. cerevisiae deletion strains, locus YOR136W, strain idh2, active compounds read low 1 | S. cerevisiae deletion strains, locus YOR144C, strain elg1, active compounds read low 0.988 | S. cerevisiae deletion strains, locus YOR184W, strain ser1, active compounds read low 0.991 | S. cerevisiae deletion strains, locus YOR231W, strain MKK1, active compounds read low 1.01 | S. cerevisiae deletion strains, locus YOR265W, strain rbl2, active compounds read low 0.978 | S. cerevisiae deletion strains, locus YOR270C, strain vph1, active compounds read low 0.952 | S. cerevisiae deletion strains, locus YOR290C, strain snf2, active compounds read low 1.03 | S. cerevisiae deletion strains, locus YOR316C, strain cot1, active compounds read low 0.992 | S. cerevisiae deletion strains, locus YPL051W, strain arl3, active compounds read low 1.02 | S. cerevisiae deletion strains, locus YPL055C, strain LGE1, active compounds read low 0.985 | S. cerevisiae deletion strains, locus YPL078C, strain atp4, active compounds read low 1.03 | S. cerevisiae deletion strains, locus YPL106C, strain sse1, active compounds read low 0.964 | S. cerevisiae deletion strains, locus YPL240C, strain hsp82, active compounds read low 0.988 | S. cerevisiae deletion strains, locus YPL241C, strain CIN2, active compounds read low 0.992 | S. cerevisiae deletion strains, locus YPL256C, strain CLN2, active compounds read low 0.985 | S. cerevisiae deletion strains, locus YPR119W, strain clb2, active compounds read low 0.99 | S. cerevisiae deletion strains, locus YPR141C, strain kar3, active compounds read low 0.978 | S. cerevisiae deletion strains, locus YPR163C, strain tif3, active compounds read low 0.98 | S. cerevisiae deletion strains, locus YPR167C, strain met16, active compounds read low 0.99 | S. cerevisiae deletion strains, strain wtn01, active compounds read low 0.998 | S. cerevisiae strains, strain wild type, active compounds read low 0.988
